Experimental data published in PubChem BioAssay (NCI).
Compounds without any hit were thinned out: in the full panel of roughly 83,000, 20% have a hit.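 Values shown are percent growth following 48 h exposure of cells in 96-well plates to a single concentration of compound; below 10 was considered active.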 The source made the active and inactive calls.

Columns and labels:
Assay in all cases: NCI-60 one-dose screen, 48 h (100 = growth as untreated, 0 = no growth, -100 = all killed)
Conditions in all cases: 10 µM unless noted
DU-145 prostate = tested on: DU-145 prostate
K-562 leukemia = tested on: K-562 leukemia
MALME-3M melanoma = tested on: MALME-3M melanoma
MDA-MB-231 breast = tested on: MDA-MB-231 breast
RXF 393 renal = tested on: RXF 393 renal
SF-268 CNS = tested on: SF-268 CNS
SF-295 CNS = tested on: SF-295 CNS
SF-539 CNS = tested on: SF-539 CNS
UACC-257 melanoma = tested on: UACC-257 melanoma
M14 melanoma = tested on: M14 melanoma
HCT-15 colon = tested on: HCT-15 colon
HT29 colon = tested on: HT29 colon
SNB-75 CNS = tested on: SNB-75 CNS
SNB-19 CNS = tested on: SNB-19 CNS
U251 CNS = tested on: U251 CNS
PC-3 prostate = tested on: PC-3 prostate
SK-MEL-5 melanoma = tested on: SK-MEL-5 melanoma
UACC-62 melanoma = tested on: UACC-62 melanoma
LOX IMVI melanoma = tested on: LOX IMVI melanoma
SK-MEL-28 melanoma = tested on: SK-MEL-28 melanoma

Measured: growth

CC(=O)CC(=O)SC1=NCCS1
inactive: DU-145 prostate 121% | K-562 leukemia 104% | MALME-3M melanoma 140% | MDA-MB-231 breast 112% | RXF 393 renal 122% | SF-268 CNS 102% | SF-295 CNS 109% | SF-539 CNS 102% | UACC-257 melanoma 98.8% | M14 melanoma 113% | HCT-15 colon 100% | HT29 colon 105% | SNB-75 CNS 109% | SNB-19 CNS 107% | U251 CNS 102% | PC-3 prostate 89.9% | SK-MEL-5 melanoma 112% | UACC-62 melanoma 115% | LOX IMVI melanoma 97.7% | SK-MEL-28 melanoma 115%

C=C(C)[C@@H]1CC[C@]2(C(=O)NCCNCCNCCN)CC[C@]3(C)[C@H](CC[C@@H]4[C@@]5(C)CC[C@H](O)C(C)(C)[C@@H]5CC[C@]43C)[C@@H]12
active: DU-145 prostate -8.34% [100 µM] | K-562 leukemia -15.8% [100 µM] | MALME-3M melanoma -100% [100 µM] | MDA-MB-231 breast -56.9% [100 µM] | RXF 393 renal -82.9% [100 µM] | SF-268 CNS -31% [100 µM] | SF-295 CNS -84.7% [100 µM] | SF-539 CNS -100% [100 µM] | UACC-257 melanoma -39.6% [100 µM] | M14 melanoma -31% [100 µM] | HCT-15 colon -24.8% [100 µM] | HT29 colon -39.6% [100 µM] | SNB-75 CNS -79.3% [100 µM] | SNB-19 CNS -74.5% [100 µM] | U251 CNS -71.6% [100 µM] | PC-3 prostate 1.07% [100 µM] | SK-MEL-5 melanoma -90.1% [100 µM] | UACC-62 melanoma -100% [100 µM] | LOX IMVI melanoma -41% [100 µM] | SK-MEL-28 melanoma -98.7% [100 µM]

CC(=O)OC[C@]12CC[C@@H](C(=O)CBr)[C@@H]1[C@H]1CC[C@@H]3[C@@]4(C)CCCNC(C)(C)[C@@H]4CC[C@@]3(C)[C@]1(C)CC2
active: DU-145 prostate -94.7% [100 µM] | K-562 leukemia 5.86% [100 µM] | MALME-3M melanoma -75.7% [100 µM] | MDA-MB-231 breast -71.8% [100 µM] | RXF 393 renal -81.9% [100 µM] | SF-268 CNS -65.5% [100 µM] | SF-295 CNS -85.4% [100 µM] | SF-539 CNS -81.4% [100 µM] | UACC-257 melanoma -76.6% [100 µM] | M14 melanoma -48.5% [100 µM] | HCT-15 colon -74.7% [100 µM] | HT29 colon -81.9% [100 µM] | SNB-75 CNS -98.3% [100 µM] | SNB-19 CNS -93.4% [100 µM] | U251 CNS -88.6% [100 µM] | PC-3 prostate -76.6% [100 µM] | SK-MEL-5 melanoma -91.7% [100 µM] | UACC-62 melanoma -90.9% [100 µM] | LOX IMVI melanoma -91.6% [100 µM] | SK-MEL-28 melanoma -86.7% [100 µM]

O=C(CCCCCCSc1nc(-c2ccc(Cl)cc2)cc(-c2ccc(Cl)cc2)n1)NO
active: RXF 393 renal 2.65% | SK-MEL-5 melanoma 5.66% | LOX IMVI melanoma 2.18%
inactive: DU-145 prostate 22.4% | K-562 leukemia 24.4% | MALME-3M melanoma 15% | MDA-MB-231 breast 61.1% | SF-268 CNS 30.4% | SF-295 CNS 52.6% | SF-539 CNS 28.4% | UACC-257 melanoma 31.5% | M14 melanoma 31.7% | HCT-15 colon 23.6% | HT29 colon 20.4% | SNB-75 CNS 57.7% | SNB-19 CNS 37.3% | U251 CNS 16.6% | PC-3 prostate 42.8% | UACC-62 melanoma 16.1% | SK-MEL-28 melanoma 57.8%

C[C@H]1[C@H](C)CC[C@]2(C(=O)N3CCN(C)CC3)CC[C@]3(C)C(=CC[C@@H]4[C@@]5(C)C/C(=C/c6ccco6)C(=O)C(C)(C)[C@@H]5CC[C@]43C)[C@H]12
active: SK-MEL-5 melanoma -46.8% [100 µM] | LOX IMVI melanoma -6.24% [100 µM]
inactive: DU-145 prostate 50.4% [100 µM] | K-562 leukemia 28.2% [100 µM] | MALME-3M melanoma 45.7% [100 µM] | MDA-MB-231 breast 15.6% [100 µM] | RXF 393 renal 55.1% [100 µM] | SF-268 CNS 50.3% [100 µM] | SF-295 CNS 29.8% [100 µM] | SF-539 CNS 46.2% [100 µM] | UACC-257 melanoma 22.5% [100 µM] | M14 melanoma 48.8% [100 µM] | HCT-15 colon 32.5% [100 µM] | HT29 colon 26.3% [100 µM] | SNB-75 CNS 62.3% [100 µM] | SNB-19 CNS 47.7% [100 µM] | U251 CNS 17.4% [100 µM] | PC-3 prostate 29.9% [100 µM] | UACC-62 melanoma 32.8% [100 µM] | SK-MEL-28 melanoma 35% [100 µM]

CC[C@]1(O)CC2CN(CCc3c([nH]c4ccccc34)[C@@](C(=O)OC)(c3cc4c(cc3OC)N(C=O)[C@H]3[C@@](O)(C(=O)OC)[C@H](OC(C)=O)[C@]5(CC)C=CCN6CC[C@]43[C@@H]65)C2)C1 (stereo not given in full)
active: DU-145 prostate -46.8% | MDA-MB-231 breast -31.3% | SF-268 CNS 3.28% | SF-295 CNS 6.3% | SF-539 CNS 5.55% | M14 melanoma 4.87% | HT29 colon 4.12% | U251 CNS 8.14% | SK-MEL-5 melanoma -38%
inactive: K-562 leukemia 14.7% | MALME-3M melanoma 54.7% | RXF 393 renal 65.2% | UACC-257 melanoma 53.8% | HCT-15 colon 16% | SNB-75 CNS 38.7% | SNB-19 CNS 43.8% | PC-3 prostate 35.1% | UACC-62 melanoma 35.6% | LOX IMVI melanoma 26% | SK-MEL-28 melanoma 61%
